Records with an inconclusive call do not appear. Active and inactive are the calls of the source. Unless noted, the call rests on the fitted dose curve; in most records, active means well fitted curve in the direction sought with a large enough effect in the repeat runs; inconclusive means weak or mixed curves; inactive means no such curve, though single readings can be large; an effect the other way counts as inactive or inconclusive.
Columns and labels:
[1] = target: Progesterone receptor (Homo sapiens) (UniProt P06401); test: qHTS assay to identify small molecule agonists of the progesterone receptor (PR) signaling pathway (AID 1346784; calls by dose curve; further: nearly all actives have a fitted effect of over 30% in size)
Progesterone receptor (Homo sapiens), sequence (P06401 whole entry, looked up): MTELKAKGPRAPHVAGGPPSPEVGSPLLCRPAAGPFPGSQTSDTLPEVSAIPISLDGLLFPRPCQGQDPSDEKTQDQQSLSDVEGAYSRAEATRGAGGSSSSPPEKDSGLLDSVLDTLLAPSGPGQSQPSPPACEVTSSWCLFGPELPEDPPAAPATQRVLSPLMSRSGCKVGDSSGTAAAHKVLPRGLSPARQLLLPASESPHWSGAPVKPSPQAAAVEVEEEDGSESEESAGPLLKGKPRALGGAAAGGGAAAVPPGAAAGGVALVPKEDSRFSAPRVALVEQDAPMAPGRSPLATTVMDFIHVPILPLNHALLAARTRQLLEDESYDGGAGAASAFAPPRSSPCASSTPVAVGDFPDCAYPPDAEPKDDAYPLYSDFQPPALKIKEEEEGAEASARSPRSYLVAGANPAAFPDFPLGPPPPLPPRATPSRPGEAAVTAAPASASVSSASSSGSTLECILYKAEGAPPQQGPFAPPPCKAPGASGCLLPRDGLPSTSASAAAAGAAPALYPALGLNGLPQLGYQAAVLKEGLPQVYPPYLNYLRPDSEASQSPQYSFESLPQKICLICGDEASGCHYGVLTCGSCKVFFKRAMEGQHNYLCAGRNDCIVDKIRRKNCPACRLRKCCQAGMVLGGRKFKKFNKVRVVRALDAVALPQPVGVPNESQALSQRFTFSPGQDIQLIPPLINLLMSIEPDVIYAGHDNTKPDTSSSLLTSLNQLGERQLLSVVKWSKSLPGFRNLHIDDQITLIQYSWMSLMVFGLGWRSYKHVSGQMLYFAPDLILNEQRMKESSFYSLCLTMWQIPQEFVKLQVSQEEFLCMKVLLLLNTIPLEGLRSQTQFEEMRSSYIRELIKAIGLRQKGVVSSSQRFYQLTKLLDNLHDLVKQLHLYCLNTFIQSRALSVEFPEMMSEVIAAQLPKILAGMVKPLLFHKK
How it was run: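 Reporter assay, GripTite PR-UAS-bla HEK 293T cells: 16 hr exposure to DMSO-dissolved compounds at 37C, 5% CO2, in steroid-depleted (2% charcoal-stripped FBS) medium; beta-lactamase measured by FRET fluorescence.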

[2] = qHTS assay to identify small molecule antagonists of the TGF-beta/Smad signaling pathway - cell viability counter screen (AID 1346824); further: nearly all actives have a fitted effect of over 50% in size
How it was run: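 SBE-bla HEK 293T cells, incubated overnight, then compound plus 0.25 ng/mL TGF-beta1 (stock added) for 5 hr at 37 C. Viability was read in the same wells by CellTiter-Glo luminescence after 30 min at room temperature.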

[3] = qHTS assay to identify small molecule agonists of the TGF-beta/Smad signaling pathway - cell viability counter screen (AID 1346829); further: top concentration of the series differs between compounds; nearly all actives have a fitted effect of over 45% in size
How it was run: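 SBE-bla HEK 293T cells plated overnight, compound exposure 5 hr at 37 C. Viability read in the same wells by CellTiter-Glo luminescence after 30 min at room temperature, following the beta-lactamase read.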

[4] = qHTS assay to identify small molecule agonists of the TGF-beta/Smad signaling pathway (AID 1346859; active means well fitted activation curve with a large enough effect in the signal ratio in the repeat runs, not every such curve was filed as active; the % refers to the signal ratio; further: series mostly up to about 77 µM)
How it was run: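 Screening used HEK 293T SBE-bla cells at 4,000/well. Test agents: 5 hr, 37 C. Detection: FRET substrate, 2 hr RT, then excitation 405 nm with emissions at 460 and 530 nm.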

[5] = target: Thyrotropin-releasing hormone receptor (Homo sapiens) (UniProt P34981); test: qHTS assay to identify small molecule antagonists of the thyrotropin-releasing hormone receptor (TRHR) signaling pathway (AID 1346877; active means well fitted inhibition curve with a large enough effect in the repeat runs, not every such curve was filed as active; further: series mostly up to about 51 µM)
Thyrotropin-releasing hormone receptor (Homo sapiens), sequence (P34981 whole entry, looked up): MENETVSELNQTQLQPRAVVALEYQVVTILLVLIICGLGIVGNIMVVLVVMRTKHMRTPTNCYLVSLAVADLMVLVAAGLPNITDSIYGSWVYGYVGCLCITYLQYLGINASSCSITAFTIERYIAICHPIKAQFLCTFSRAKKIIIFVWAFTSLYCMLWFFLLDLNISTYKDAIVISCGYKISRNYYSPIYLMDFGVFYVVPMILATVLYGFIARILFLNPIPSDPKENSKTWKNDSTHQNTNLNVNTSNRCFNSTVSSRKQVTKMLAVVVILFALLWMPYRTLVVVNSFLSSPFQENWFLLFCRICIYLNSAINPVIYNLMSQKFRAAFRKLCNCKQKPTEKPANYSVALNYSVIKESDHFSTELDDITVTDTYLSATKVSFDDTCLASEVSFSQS
How it was run: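 Calcium signal in dye-loaded TRHR/HEK293 cells; compounds added 5 min before TRH (1 nM final); fluorescence monitored 3 min at 1 s steps.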

[6] = Human pregnane X receptor (PXR) small molecule agonists, qHTS cell viability counter screen (AID 1346977); further: nearly all actives have a fitted effect of over 50% in size; further: potency means the concentration at half of the fitted maximal effect
How it was run: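 In each well, the PXR reporter HepG2 line was checked for viability: CellTiter-Fluor reagent added 23hr post-dosing, fluorescence read after 1hr incubation at 37C.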

[7] = Caspase-3/7 induction in HepG2 cells by small molecules, qHTS assay (AID 1346978); further: nearly all actives have a fitted effect of over 15% in size
How it was run: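 Wild-type HepG2 cells, 2,000/well, settled 5 hr at 37 C and 5% CO2, then compound-treated for 17 hr; caspase-3/7 activity read by luminescent Caspase-Glo 3/7 after 30 min at room temperature.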

[8] = Caspase-3/7 induction in CHO-K1 cells by small molecules, qHTS cell viability counter screen (AID 1346979); further: nearly all actives have a fitted effect of over 35% in size; further: potency means the concentration at half of the fitted maximal effect
How it was run: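 Following a 5hr settling period, CHO-K1 cells at 1,500 per well received DMSO-dissolved compounds. Cell viability was quantified 16hr later by CellTiter-Fluor fluorescence, measured after 1hr with reagent at 37C.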

[9] = Caspase-3/7 induction in CHO-K1 cells by small molecules, qHTS assay (AID 1346980); further: nearly all actives have a fitted effect of over 15% in size
How it was run: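 Wild-type CHO-K1 cells exposed to compounds for 17hr at 37 C, 5% CO2. Caspase-3/7 activity then measured by Caspase-Glo 3/7 luminescence after 30min at room temperature.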

[10] = target: Nuclear receptor subfamily 1 group I member 2 (Rattus norvegicus) (UniProt Q9R1A7); test: Rat pregnane X receptor (rPXR) activation by small molecules, qHTS assay (AID 1346983); conditions: rPXR luciferase reporter cells, One-Glo luminescence, 24 h; max activation: hits give high values; further: nearly all actives have a fitted effect of over 20% in size
Nuclear receptor subfamily 1 group I member 2 (Rattus norvegicus), sequence (Q9R1A7 whole entry, looked up): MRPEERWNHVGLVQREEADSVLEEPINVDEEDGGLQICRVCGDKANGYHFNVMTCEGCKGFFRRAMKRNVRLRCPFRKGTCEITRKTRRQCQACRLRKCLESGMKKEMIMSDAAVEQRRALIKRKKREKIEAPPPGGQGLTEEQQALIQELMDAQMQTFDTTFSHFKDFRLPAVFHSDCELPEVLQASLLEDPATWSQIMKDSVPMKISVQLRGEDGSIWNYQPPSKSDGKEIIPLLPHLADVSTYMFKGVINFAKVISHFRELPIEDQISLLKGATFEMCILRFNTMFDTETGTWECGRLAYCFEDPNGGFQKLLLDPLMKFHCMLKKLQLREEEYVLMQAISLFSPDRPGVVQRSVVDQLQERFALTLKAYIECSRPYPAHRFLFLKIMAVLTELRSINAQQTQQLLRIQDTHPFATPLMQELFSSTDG
How it was run: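 Cell-based rPXR activation assay: rPXR cells, 2,000 per well, rested 5hr at 37 C, then exposed to compounds in DMSO for 24 hr at 37 C. Luciferase activity read by One-Glo luminescence after 30 min at room temperature.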

[11] = target: Cytochrome P450 2D6 (Homo sapiens) (UniProt P10635); test: Cytochrome P450 Family 2 Subfamily D Member 6 (CYP2D6) small molecule antagonists: luciferase reporter qHTS assay (AID 1671196); further: nearly all actives have a fitted effect of over 50% in size; further: potency means the concentration at half of the fitted maximal effect
Cytochrome P450 2D6 (Homo sapiens), sequence (P10635 whole entry, looked up): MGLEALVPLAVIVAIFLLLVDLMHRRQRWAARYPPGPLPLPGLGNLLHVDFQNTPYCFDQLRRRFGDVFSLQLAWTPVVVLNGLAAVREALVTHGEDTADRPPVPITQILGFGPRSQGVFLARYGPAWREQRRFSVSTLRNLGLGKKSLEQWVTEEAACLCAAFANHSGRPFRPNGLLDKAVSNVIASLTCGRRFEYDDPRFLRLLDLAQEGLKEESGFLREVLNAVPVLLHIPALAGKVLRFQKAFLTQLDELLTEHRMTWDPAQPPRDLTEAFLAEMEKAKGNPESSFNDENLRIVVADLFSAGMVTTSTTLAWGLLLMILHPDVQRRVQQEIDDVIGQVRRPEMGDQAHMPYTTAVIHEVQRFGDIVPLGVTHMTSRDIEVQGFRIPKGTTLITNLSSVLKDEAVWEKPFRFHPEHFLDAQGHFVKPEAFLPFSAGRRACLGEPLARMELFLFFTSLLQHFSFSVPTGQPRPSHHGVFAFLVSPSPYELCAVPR
How it was run: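 Room-temperature luminescent CYP2D6 activity assay: compound preincubated 10 min with enzyme–substrate mix, NADPH-initiated reaction 1 h, detection reagent 20 min before reading.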

[12] = qHTS assay to identify small molecule agonists of the estrogen receptor alpha (ER-alpha) signaling pathway in the presence of an antagonist - cell viability counter screen (AID 1259386);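 further: series mostly up to about 92 µM; cells exposed to compounds for 22 h at 37 °C before the viability read; nearly all actives have a fitted effect of over 30% in size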
How it was run: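 Using estrogen-depleted VM7Luc4E2 cells, the 15-concentration compound series was applied together with 10.0nM ICI-182,780 and incubated 22hr at 37C/5% CO2. Cell viability was then scored by CellTiter-Fluor.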

[13] = qHTS assay to identify small molecule antagonists of the progesterone receptor (PR) signaling pathway - cell viability counter screen (AID 1346798); further: nearly all actives have a fitted effect of over 50% in size; further: potency means the concentration at half of the fitted maximal effect
How it was run: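 In the same plates used for the beta-lactamase readout, cell viability of compound- and R5020-treated PR-UAS-bla HEK293T cells (16 hr, 37C) was assessed by CellTiter-Glo luminescence.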

[14] = target: Thyrotropin-releasing hormone receptor (Homo sapiens) (UniProt P34981); test: qHTS assay to identify small molecule agonists of the thyrotropin-releasing hormone receptor (TRHR) signaling pathway (AID 1346891; calls by dose curve; further: series mostly up to about 58 µM)
How it was run: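 Readout was intracellular calcium fluorescence in TRHR-Hek293 cells. Cells were incubated 18 h, dye-loaded 2 h at 37 °C, and treated with compound in agonist mode.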

[15] = target: Progesterone receptor (Homo sapiens) (UniProt P06401); test: qHTS assay to identify small molecule antagonists of the progesterone receptor (PR) signaling pathway (AID 1346795; active means well fitted inhibition curve with a large enough effect in the signal ratio in the repeat runs, not every such curve was filed as active; the % refers to the signal ratio)
How it was run: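 Stimulus R5020 at 1 nM final; cells HEK293T PR-UAS-bla; medium with 2% charcoal-stripped FBS; compound exposure 16 hr at 37C, 5% CO2; detection by FRET beta-lactamase substrate, 2 hr, room temperature.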

[16] = qHTS assay to identify small molecule agonists of the progesterone receptor (PR) signaling pathway - cell viability counter screen (AID 1346799; calls by dose curve; further: nearly all actives have a fitted effect of over 45% in size; further: potency means the concentration at half of the fitted maximal effect)
How it was run: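 Multiplexed viability read: CellTiter-Glo luminescence, 30 min RT, following LiveBLAzer FRET measurement on PR-UAS-bla HEK293T cells exposed to compounds 16 hr.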

[17] = Caspase-3/7 induction in HepG2 cells by small molecules, qHTS cell viability counter screen (AID 1346981); further: series mostly up to about 92 µM; nearly all actives have a fitted effect of over 30% in size
How it was run: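 After a 5-hr attachment period at 37 C and 5% CO2, wild-type HepG2 cells received compounds in DMSO. Sixteen hours later CellTiter-Fluor was dispensed and the fluorescent signal quantified after a further hour.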

[18] = target: Nuclear receptor subfamily 1 group I member 2 (Homo sapiens) (UniProt O75469); test: Human pregnane X receptor (PXR) small molecule agonists, qHTS assay (AID 1346982); further: nearly all actives have a fitted effect of over 35% in size; further: potency means the concentration at half of the fitted maximal effect
Nuclear receptor subfamily 1 group I member 2 (Homo sapiens), sequence (O75469 whole entry, looked up): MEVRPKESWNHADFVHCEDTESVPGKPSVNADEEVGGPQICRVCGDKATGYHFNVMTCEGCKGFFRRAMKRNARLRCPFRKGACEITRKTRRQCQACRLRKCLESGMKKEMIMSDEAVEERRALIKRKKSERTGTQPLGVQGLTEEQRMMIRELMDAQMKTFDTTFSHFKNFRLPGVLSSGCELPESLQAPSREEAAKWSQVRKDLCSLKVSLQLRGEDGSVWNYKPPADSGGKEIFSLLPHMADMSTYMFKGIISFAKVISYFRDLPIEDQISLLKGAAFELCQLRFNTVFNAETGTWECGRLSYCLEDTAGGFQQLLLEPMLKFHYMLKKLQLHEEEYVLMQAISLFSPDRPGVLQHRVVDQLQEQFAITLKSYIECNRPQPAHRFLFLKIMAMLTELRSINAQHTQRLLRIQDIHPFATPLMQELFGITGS
How it was run: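 Tox21 qHTS; PXR-Luc HepG2; compounds pinned from DMSO; 24 hr, 37 C; ONE-Glo luciferase detection, 30 min room temperature.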

[19] = target: Nuclear receptor subfamily 1 group I member 2 (Homo sapiens) (UniProt O75469); test: CYP3A4 induction through human pregnane X receptor (PXR) by small molecules, qHTS assay (AID 1346984); further: nearly all actives have a fitted effect of over 40% in size; further: potency means the concentration at half of the fitted maximal effect
How it was run: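 Cells (DPX-2; HepG2 with PXR element plus CYP3A4-promoter luciferase) settled 5hr, then were treated 24hr at 37C. A 3hr, 3uM-final Luciferin-IPA step preceded luminescence measurement with One-Glo.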

[20] = target: Nuclear receptor subfamily 1 group I member 2 (Homo sapiens) (UniProt O75469); test: Human pregnane X receptor (PXR) activation by small molecules, qHTS assay (AID 1346985); further: nearly all actives have a fitted effect of over 40% in size
How it was run: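 DPX-2 cells (HepG2 co-transfected with a PXR response element and a CYP3A4-promoter luciferase construct) were seeded at 2,000 per well, rested 5 hr at 37C, then exposed to DMSO-dissolved compounds for 24 hr. Activation was read as luciferase luminescence.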
On the % scale 0 is the no-effect control and ±100 the full control effect.

Cc1ccc(O)c([C@H](CCN(C(C)C)C(C)C)c2ccccc2)c1
inactive: outcome [1] | Potency [2] | Potency [3] | outcome [4] | outcome [5] | outcome [7] | Potency [8] | Potency [9] | max activation [10] 2.91%
active: Potency [6] 11.9 µM | Potency [11] 3.09 µM

CCCC[C@H]1CN(CC2CCOCC2)C(=O)OC12CCN(C1(C)CCN(C(=O)c3c(C)ncnc3C)CC1)CC2
inactive: Potency [12] | Potency [13] | Potency [2] | Potency [3] | outcome [4] | outcome [5] | Potency [14] | Potency [6] | outcome [7] | Potency [8] | Potency [9] | Potency [11]

O=C1c2cccc(O)c2C(=O)c2c(O)cc(CO)cc21
active: Potency [6] 38.6 µM | Potency [18] 8.63 µM
inactive: outcome [1] | Potency [15] | Potency [13] | Potency [16] | Potency [2] | Potency [3] | outcome [4] | outcome [5] | Potency [14] | outcome [7] | Potency [8] | Potency [9] | Potency [17] | Potency [11]

CCCCOc1ccc(CC(=O)NO)cc1
active: Potency [8] 23.7 µM | Potency [11] 15.5 µM
inactive: outcome [1] | Potency [2] | Potency [3] | outcome [4] | outcome [7] | max activation [10] -0.916% | Potency [19] | Potency [20]

CC(=O)c1c(C)c([N+](=O)[O-])c(C(C)(C)C)c([N+](=O)[O-])c1C
inactive: Potency [12] | Potency [13] | Potency [2] | Potency [3] | outcome [4] | Potency [6] | outcome [7] | Potency [9] | Potency [17] | Potency [11]

CCOC(=O)[C@H](CCc1ccccc1)N[C@H]1CCc2ccccc2N(CC(=O)O)C1=O
active: Potency [13] 21.1 µM | Potency [16] 21.1 µM | Potency [6] 26.6 µM | Potency [8] 23.7 µM | Potency [18] 23.7 µM | Potency [19] 10 µM
inactive: Potency [12] | Potency [2] | Potency [3] | outcome [5] | Potency [14] | Potency [9]

CCN(CC)CCOc1ccc2c(c1)C(=O)c1cc(OCCN(CC)CC)ccc1-2
active: Potency [13] 13.3 µM | Potency [16] 16.8 µM | Potency [6] 13.3 µM | Potency [8] 26.6 µM
inactive: Potency [2] | Potency [3] | outcome [4] | outcome [5] | Potency [9] | max activation [10] 2.03% | Potency [19] | Potency [20]

NC1CCN(c2nc3c(cc2F)c(=O)c(C(=O)O)cn3-c2ccc(F)cc2F)C1 (stereo not drawn)
inactive: Potency [12] | Potency [13] | Potency [2] | Potency [3] | outcome [4] | outcome [5] | Potency [14] | Potency [6] | Potency [9] | Potency [17] | max activation [10] -4.88% | Potency [11]

CCCCOCCOCCOCCOCCO
inactive: Potency [12] | Potency [2] | Potency [3] | outcome [4] | outcome [5] | Potency [6] | outcome [7] | Potency [8] | Potency [9] | Potency [17] | Potency [18]

O=C=NC1CCC(CC2CCC(N=C=O)CC2)CC1 (stereo not drawn)
active: Potency [16] 8.63 µM | Potency [11] 35.6 µM
inactive: outcome [1] | Potency [15] | Potency [2] | Potency [3] | outcome [4] | outcome [5] | Potency [14] | Potency [8] | Potency [9] | Potency [17]

Reference: PubChem BioAssay (Tox21)
